From PubChem BioAssay
Activity calls are given as the source filed them. The rule behind the calls is not given here.

tested on: not listed separately; assay: kinase inhibitors against Plasmodium liver-stage infection, cell-based, known kinase inhibitor set, luminescence, hepatoma host viability (AID 624392); conditions: Plasmodium liver stage in hepatoma cells, luciferase luminescence, concentration not given here; liver cell % of control: measured here: host liver cell viability; parasite % of control: stronger effect = lower value;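 note: infected cells incubated roughly two days before readout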

Row | SMILES | parasite % of control | liver cell % of control [%]
1 | Cn1cc(C2=C(c3cn(CCCNC(N)=N[N+](=O)[O-])c4ccccc34)C(=O)NC2=O)c2ccccc21 | 62.5% (inactive) | 106
2 | CNC(=O)Oc1cc(C)c(/C=C/c2cncc(C(=O)NC)c2)c(C)c1 | 110% (inactive) | 111
3 | O=C(NC1NNC2NNC(c3cccnc3)CC21)C1CC1 (stereo not drawn) | 32.1% (inactive) | 79.6

tested on: not listed separately; assay: modulators of glucocorticoid suppression of NF-kB, cell-based, luciferase, IL-1B stimulus, dexamethasone (AID 624486); conditions: NF-kB luciferase reporter, IL-1B + dexamethasone, luminescence; percent of negative control (+Dex): actives lie on both sides, concentration not given here; z-score: measured here: IL-1B alone, no Dex;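 for percent of negative control (+Dex): 100% = mean signal of vehicle control wells on the plate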

Row | SMILES | percent of negative control (+Dex) | z-score
4 | Cn1cc(C2=C(c3cn(CCCNC(N)=N[N+](=O)[O-])c4ccccc34)C(=O)NC2=O)c2ccccc21 | 102% (inactive) | -0.575
5 | CNC(=O)Oc1cc(C)c(/C=C/c2cncc(C(=O)NC)c2)c(C)c1 | 107% (inactive) | 1.96
6 | O=C(NC1NNC2NNC(c3cccnc3)CC21)C1CC1 (stereo not drawn) | 166% (active) | -0.58

target: Cellular tumor antigen p53 (Homo sapiens) (UniProt P04637); assay: kinase inhibitors altering GFP-p53 stability in HPV16-positive cells, imaging, known kinase inhibitor set, EGFP/DsRed ratio (AID 1053116); conditions: stronger effect = higher value; EGFP object count: measured here: GFP-p53 positive objects count;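 note: cells exposed to compounds for 24 h at 37 °C before reading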
Sequence (P04637 whole entry, looked up): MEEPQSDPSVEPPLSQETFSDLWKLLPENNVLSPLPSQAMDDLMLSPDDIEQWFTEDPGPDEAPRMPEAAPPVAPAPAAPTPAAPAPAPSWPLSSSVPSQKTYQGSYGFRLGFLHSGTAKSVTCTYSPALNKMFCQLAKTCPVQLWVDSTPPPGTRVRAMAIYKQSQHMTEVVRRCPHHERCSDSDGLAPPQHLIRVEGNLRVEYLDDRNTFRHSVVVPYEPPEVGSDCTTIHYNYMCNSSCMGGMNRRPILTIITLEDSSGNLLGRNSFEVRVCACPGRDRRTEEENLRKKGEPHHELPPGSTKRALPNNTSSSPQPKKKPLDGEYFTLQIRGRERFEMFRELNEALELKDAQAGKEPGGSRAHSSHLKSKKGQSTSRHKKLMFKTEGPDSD

Row | SMILES | EGFP/DsRed ratio | EGFP object count
7 | Cn1cc(C2=C(c3cn(CCCNC(N)=N[N+](=O)[O-])c4ccccc34)C(=O)NC2=O)c2ccccc21 | 0.0481 (inactive) | 2.5
8 | CNC(=O)Oc1cc(C)c(/C=C/c2cncc(C(=O)NC)c2)c(C)c1 | 0.0984 (inactive) | 1
9 | O=C(NC1NNC2NNC(c3cccnc3)CC21)C1CC1 (stereo not drawn) | 0.68 (active) | 52
